The list is not random: actives were taken first. Their share in the collection is about 5.7%.
NPSR antag = antagonists of human neuropeptide S receptor cAMP signaling; CHO-NPSR cells, cAMP TR-FRET, antagonist mode; Potency, µM (highest dose often 38.3 µM), inactives show at the top dose activity change, negative = inhibition, actives largely listed as inhibitors; 220,000 tested, 1% active; note: nearly all actives have a fitted effect of over 50% in size
RORg inh = inhibitors of mouse ROR gamma transcriptional activity; P51450; Drosophila S2 Gal4-RORgamma UAS-luciferase reporter, 20 h; Potency, µM (series often up to 53.6 µM), without a hit: top-dose activity change, negative = inhibition, most hits filed as inhibitors; 310,000 tested, 5.4% active; AID 2551; note: nearly all actives have a fitted effect of over 60% in size
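Stably transfected Drosophila Schneider cells are the test system, with ROR gamma fused to Gal4 and luciferase under UAS control; luminescence is read after 20 hr of 700 uM copper sulfate induction at ambient temperature.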
VP16 counter = counter-screen for ROR gamma inhibitors: Gal4-VP16 reporter. Drosophila S2 Gal4-VP16 UAS-luciferase, luminescence, 20 h. 310,000 tested, 3.5% active. Potency, µM (doses to about 53.6 µM), for the others: at the top dose activity, negative = inhibition, usual class: inhibitors;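 note: Gal4-VP16 expression switched on by copper sulfate through the metallothionein promoter; nearly all actives have a fitted effect of over 50% in size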
B2AR arrestin = beta2AR (human) beta-arrestin recruitment activity. beta-arrestin recruitment to beta2AR, cell-based reporter. Potency, µM (series often up to 46.1 µM), for the others: at the top dose activation, hits mostly activators. 330,000 tested, 0.02% active;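 note: 0% = DMSO controls and full agonism = EC100 isoproterenol or metaproterenol; nearly all actives have a fitted effect of over 65% in size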
Target sequence (P07550 whole entry, looked up): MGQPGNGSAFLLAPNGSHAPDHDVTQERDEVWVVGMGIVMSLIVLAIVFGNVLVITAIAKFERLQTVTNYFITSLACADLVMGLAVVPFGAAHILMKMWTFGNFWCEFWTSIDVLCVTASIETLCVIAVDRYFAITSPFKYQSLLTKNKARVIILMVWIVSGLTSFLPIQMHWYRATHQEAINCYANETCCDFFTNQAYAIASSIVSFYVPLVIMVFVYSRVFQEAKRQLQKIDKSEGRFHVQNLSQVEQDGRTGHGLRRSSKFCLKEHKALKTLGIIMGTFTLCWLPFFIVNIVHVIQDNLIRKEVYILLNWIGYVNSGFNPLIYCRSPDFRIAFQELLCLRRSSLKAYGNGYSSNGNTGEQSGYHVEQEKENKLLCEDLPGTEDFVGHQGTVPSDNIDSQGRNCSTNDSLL
Starred values were filed as active, the others as inactive; u = inconclusive; x = not tested or not shown; [ ] = another dose, or the depositor's remark. Calls come from the whole dose curve; as a rule, active = well fitted curve in the direction sought with a large enough effect; inconclusive = small, poorly fitted or top-dose-only effect, or another doubt; inactive = no such curve, though single readings can be large; an effect the other way counts as inactive or inconclusive. Unless noted, % is set by controls: 0 for no effect and ±100 for the full control effect; potency is the fitted concentration of half-maximal effect.

SMILES	NPSR antag	RORg inh	VP16 counter	B2AR arrestin
Cc1cc(N2CCCC2)nc2ccc(NC(=S)NCCCOC(C)C)cc12	-3%	11µM*	u	0%
COc1ccc(CC(=O)N2N=C(C)CC2(O)c2cccnc2)cc1 (centres undefined)	-1%[46.1 µM]	-45%	-2%	0%
Cc1nc(SCC(=O)Nc2nc3ccccc3s2)c(C#N)c(C)c1C	-38%	0.35µM*	u	-1%
Cc1cc(C(=O)N/N=C/c2cc(Br)cc([N+](=O)[O-])c2O)c2ccccc2n1	-3%	2µM*	3.2µM*	0%
Cc1cccc(NC(=S)N=Nc2c(O)n(CN3CCOCC3)c3ccccc23)c1C	-29%[46.1 µM]	0.71µM*	1.1µM*	u
Cc1ccc2oc(-c3ccc(NC(=O)c4ccncc4)cc3O)nc2c1	0%	7.1µM*	4%	-1%
CC(=O)Nc1ccc(SCCN2CCN(C)CCC2=O)cc1	x	2%	2%	x
O=C(O)Cc1ccc2c(c1)N(S(=O)(=O)c1cccs1)CC(C(=O)O)O2 (centres undefined)	x	-10%	-11%	-1%
Cn1c(SCC(=O)Nc2ncc(C(F)(F)F)cc2Cl)nnc1-c1ccc(Cl)cc1	0%	10µM*	11µM*	-1%
CC(NC(=S)Nc1cccc(F)c1)C(c1cccs1)N1CCOCC1 (centres undefined)	-6%	8.9µM*	u	0%
COc1ccc(CC(C)N2CCN(c3cccc(C(F)(F)F)c3)CC2)cc1OC (centres undefined)	-22%[46.1 µM]	-2%	-8%	0%
Cc1cccc(C)c1N/C=C/c1onc(C)c1[N+](=O)[O-]	-12%[46.1 µM]	2%	-2%	x
Cc1nc2nc(-c3ccc(F)cc3)cn2nc1C	x	u	u	0%
CCn1c(-c2sc(-c3ccccc3)nc2C)n[nH]c1=S	-22%	3.5µM*	u	-1%
CC(C)Cn1c(=O)c2ccccc2n2c(CCC(=O)NCC3CCCO3)nnc12 (centres undefined)	x	2%	2%	-1%
C[C@H](Cc1nc2c(cnn2-c2ccccc2Cl)c(=O)[nH]1)C(F)(F)F	x	0%	1%	x
COc1nc(NCc2ccco2)nc(NC2CCCCC2)n1	-4%[46.1 µM]	u	u	0%
O=C(CN1CCCCCCC1)N/N=C/c1ccc([N+](=O)[O-])o1	x	u	u	0%
O=C(CSC1=NNC(c2ccccn2)S1)Nc1cccc(Cl)c1 (centres undefined)	15%	3.5µM*	13µM*	-1%
Cc1cc(NC(=O)COC(=O)c2cccc(OCc3ccccc3)c2)no1	6%[46.1 µM]	-31%	-14%	-4%
COc1ccc(C(=O)CSc2cc(C)nc3nc(C)nn23)cc1OC	-19%[46.1 µM]	16µM*	u	0%
COc1ccc(Cc2nnc(SCC(=O)Nc3nc(C)cs3)o2)cc1	-8%[46.1 µM]	35µM*	-4%	0%
COc1cccc(-c2c(C(=O)N/N=C/c3cccs3)nnn2-c2nonc2N)c1	x	7.1µM*	10µM*	0%
O=C(COC(=O)c1ccc(F)c(S(=O)(=O)N2CCOCC2)c1)Nc1ccc2[nH]c(=O)[nH]c2c1	x	x	x	0%
CO[C@]1(C)C[C@H]2O[C@]1(C)n1c3ccccc3c3c4c(c5c6ccccc6n2c5c31)C(=O)N(C)C4	x	-6%	0%	x
SMILES	NPSR antag	RORg inh	VP16 counter	B2AR arrestin
COC(=O)[C@@]1(Cc2ccccc2)[C@H]2c3cc(C(=O)N(C)C)n(Cc4ccccc4)c3C[C@H]2CN1C(=O)c1ccccc1	x	-8%	-5%	x
C/C(=N/NC(=O)c1ccc(O)cc1)c1cccc([N+](=O)[O-])c1	3%	3.2µM*	13µM*	5%
CC(C)(C)c1csc(NC(=O)c2cccnc2)n1	x	u	16%	0%
Cc1ccccc1C(=O)Nc1nnc(-c2ccco2)o1	8%	2%	-10%	10%
Clc1ccccc1-c1cc(NCc2cccnc2)ncn1	x	16%	-11%	x
S=C(Nc1ccccc1)N1CCN(C(=S)Nc2ccccc2)CC1	4%	16%	1%	0%
O=C1N/C(=C/c2ccc(N3CCCC3)cc2)C(=O)N1c1ccccc1	-3%	3%	-13%	1%
COc1ccc(Oc2c(Cl)cnn(-c3ccc(Cl)c(Cl)c3)c2=O)cc1	10µM*	u	0%[0.365 µM]	0%
COc1ccc(OC)c2[nH]c(C(=O)N/N=C/c3ccccc3O)cc12	x	4µM*	5µM*	-1%
Nc1cccc(-c2nc3ccccc3s2)c1	3%[46.1 µM]	u	-29%	0%
O=C(Nc1ccccn1)c1ccc2ccccc2c1O	x	u	13µM*	0%
O=C(Nc1nnc(-c2ccco2)o1)c1ccc(Cl)cc1	-29%	0.35µM*	0.63µM*	0%
CC(=O)Nc1ccc(S(=O)(=O)NC(C(=O)O)C(C)O)cc1 (centres undefined)	14%	-5%	-1%	0%
N/C(=N\OC(=O)c1ccc(Cl)cc1Cl)c1cccnc1	2%	-28%	u	0%
CCCN(C(=O)CSc1nc2ccccc2n1CC)C1CCS(=O)(=O)C1 (centres undefined)	x	28%	-4%	-1%
CCCCc1ccc(NC(=S)NCc2ccccc2OC)cc1	-38%	2µM*	-30%[10 µM]	0%
O=C(NC(=S)Nc1ccccc1Br)c1ccco1	x	u	u	0%
Cc1ccccc1C(=O)NC(=S)NCC1CCCO1 (centres undefined)	6%[46.1 µM]	14µM*	u	0%
O=C1CCC=C1[C@@H](O)CCc1ccccc1	x	-16%[10 µM]	-1%[10 µM]	x
CSc1nc2nc(C)c(C/C=C/c3ccccc3)c(=O)n2[nH]1	-19%	18%	3%	0%
CN1CCN(C(=S)NC(=O)c2ccccc2Cl)CC1	x	14µM*	18µM*	0%
COc1ccc(Cc2n[nH]c(=S)n2Cc2ccccc2)cc1Cl	-33%	-5%	-3%	0%
COc1ccc(NS(=O)(=O)c2cccc(NC(=O)C3=NN(c4ccccc4)C(=O)CC3)c2)cc1	x	u	11µM*	0%
CC1CCCCN1S(=O)(=O)c1ccc(C(=O)N2CCOCC2)cc1 (centres undefined)	x	20%	-6%	-1%
CCN(CC)/[N+]([O-])=N/Oc1cc(O/N=[N+](\[O-])N(C)C)c([N+](=O)[O-])cc1[N+](=O)[O-]	x	u	-4%	x
COC(=O)Oc1ccc(/C=N/NC(=O)CSCc2ccc(Cl)cc2)cc1OC	3%	-8%	16µM*	0%
COc1cccc(-c2csc(N3CCN(C(=S)Nc4cccc(Cl)c4)CC3)n2)c1	-11%[46.1 µM]	2.8µM*	18µM*	0%
CCn1c(-c2ccc([N+](=O)[O-])cc2)n[nH]c1=S	-7%[46.1 µM]	11µM*	-24%	0%
Fc1ccc(NC(=S)N2CCc3ccccc32)cc1	x	11µM*	u	0%
CCOC(=O)C1=C(c2ccccc2)NC(=O)NC1c1cc(OC)c(O)c([N+](=O)[O-])c1 (centres undefined)	x	3%	1%	-1%

Bioassay records as filed in PubChem.
